According to PubChem BioAssay (NCI):
Several values for one entry are separate records, joined by “and”; a condition that tells them apart may be missing. Equal entries are not always repeated. Compounds without any hit were thinned out: in the full panel of roughly 79,000, 15% have a hit. More than one record can exist for a structure, and the calls need not agree. Activity calls are given as the source filed them. Rule as the data show it: active = growth inhibition above about 70%; inactive = the rest.

Key:
[1] = NCI Yeast Anticancer Drug Screen. Data for the rad50 strain (AID 155);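 also: 0% = growth of vehicle-only cultures of the same strain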; details: S. cerevisiae rad50 strain growth inhibition; at 50.0 µM; stronger effect = higher value
Procedure, shortened: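 Compounds were tested on a yeast strain with an engineered DNA damage repair alteration; the reported value is growth inhibition normalised to vehicle treatment.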

[2] = NCI Yeast Anticancer Drug Screen. Data for the mec2-1 strain (AID 157); details: S. cerevisiae mec2-1 strain, stronger effect = higher value
Procedure, shortened: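 Strain: mec2-1 (DNA repair/cell cycle alteration). Compound exposure, then growth measured; inhibition expressed relative to vehicle.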

[3] = NCI Yeast Anticancer Drug Screen. Data for the sgs1 mgt1 strain (AID 161);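 also: 0% = growth of cultures given vehicle only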; details: S. cerevisiae sgs1 mgt1 strain, stronger effect = higher value
Procedure, shortened: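 Genetically altered yeast, compound exposure, growth inhibition relative to vehicle.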

[4] = NCI Yeast Anticancer Drug Screen. Data for the cln2 rad14 strain (AID 165);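 also: 0% = growth equal to vehicle treated cultures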; details: S. cerevisiae cln2 rad14 strain, stronger effect = higher value
Procedure, shortened: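 Compounds are applied to the cln2 rad14 yeast strain, and growth is then compared with that of vehicle-treated cultures to give inhibition.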

[5] = NCI Yeast Anticancer Drug Screen. Data for the bub3 strain (AID 167); details: S. cerevisiae bub3 mutant strain, stronger effect = higher value
Procedure, shortened: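 Growth of a checkpoint-deficient yeast mutant is measured after compound exposure. Values represent inhibition relative to vehicle.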

[6] = NCI Yeast Anticancer Drug Screen. Data for the mlh1 rad18 strain (AID 175); details: S. cerevisiae mlh1 rad18 strain growth inhibition, stronger effect = higher value
Procedure, shortened: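 Read-out is yeast growth inhibition, calculated against vehicle-only controls. The compound was applied to a strain engineered with DNA damage repair alterations.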

[7] = at 5.0 µM (retest, dose inferred, filed as 0.5)
[8] = at 50.0 µM (retest, dose inferred, filed as 5.0)

Measured: growth inhibition

CCCc1ccc(OC2OC(COC(C)=O)C(OC(C)=O)C(OC(C)=O)C2OC(C)=O)cc1 (centres undefined)
inactive: [1] -7% and -12.6% | [2]; at 50.0 µM -9.65% and 2.4% | [3]; at 50.0 µM -13.5% and 9.65% | [4]; at 50.0 µM -5.25% and 3.95% | [5]; at 50.0 µM -37% and 5.1% | [6]; at 50.0 µM -8.05% and 4.1%

O=S(=O)(O)c1cc(N=Nc2cc(S(=O)(=O)O)c3cccnc3c2O)ccc1/C=C/c1ccc(N=Nc2cc(S(=O)(=O)O)c3cccnc3c2O)cc1S(=O)(=O)O
inactive: [1] -16.7% and 18.6% | [2]; at 50.0 µM -17.4% and 7.65% | [3]; at 50.0 µM -26.5% and 7.4% | [4]; at 50.0 µM -24.4% and -55.5% | [5]; at 50.0 µM -18.6% and -62.5% | [6]; at 50.0 µM -111% and -27.9%

CC(C)(O)CN/C=C(\C(=O)OC(C)(C)C)N1C(=O)c2ccccc2C1=O
inactive: [1] 17.1% and -17% | [2]; at 50.0 µM 3% and -6.7% | [3]; at 50.0 µM 13.8% and -5.45% | [4]; at 50.0 µM -39% and -11.5% | [5]; at 50.0 µM -1.65% and -4.95% | [6]; at 50.0 µM 2.8% and 17.6%

Cc1ccc(S(=O)(=O)NN=C2C(C)(C)CC2(C)C)cc1
inactive: [1] -21.9% and 21.2% | [2]; at 50.0 µM 1.15% and -11.8% | [3]; at 50.0 µM 8.55% and 6.6% | [4]; at 50.0 µM 13.9% and -23.5% | [5]; at 50.0 µM 6.15% and -2.85% | [6]; at 50.0 µM -24.8% and 3.65%

OCC(O)C(O)C(O)C(O)[C@@H](O)c1nc2ccccc2[nH]1 (some centres undefined)
inactive: [1] -5.1% and -12.2% | [2]; at 50.0 µM 3% and -0.15% | [3]; at 50.0 µM -2.75% and -4.4% | [4]; at 50.0 µM -34.5% and -16.2% | [5]; at 50.0 µM 2.8% and 21.2% | [6]; at 50.0 µM -3.8% and 12.2%

C[N+](C)(C)CCOC(=O)c1ccccc1CBr
40.9% (inactive) and 97.7% (active): [4]; at 50.0 µM
inactive: [1] -10.6% and 52.1% | [6]; at 50.0 µM 3.95% and 64.9%
22.8% (inactive) and 96.6% (active): [2]; at 50.0 µM
16.8% (inactive) and 85.9% (active): [3]; at 50.0 µM
35.5% (inactive) and 99.2% (active): [5]; at 50.0 µM

Cc1ccc(C(O)c2nnc(C(O)c3ccc(C)cc3)nn2)cc1 (centres undefined)
-3.55% (inactive) and 71% (active): [3]; at 50.0 µM
inactive: [1] 11.2% and 33.9% | [2]; at 50.0 µM 11.6% and 29% | [4]; at 50.0 µM 9.45% and 16.4% | [5]; at 50.0 µM 18.9% and 21.2% | [6]; at 50.0 µM 18.8% and 40.5%

CCOC(=O)c1ccc(O)c(O)c1
inactive: [1] -23.9% and 15.5% | [2]; at 50.0 µM -28.1% and 6.75% | [3]; at 50.0 µM -6.65% and 4.05% | [4]; at 50.0 µM -12.2% and 8.9% | [5]; at 50.0 µM -11.8% and 0.7% | [6]; at 50.0 µM -8.8% and -5.75%

CCOC(=O)CC1(O)C=CC(=O)C=C1
inactive: [1] 9.25% and 14.2% | [2]; at 50.0 µM 0.5% and -5.6% | [3]; at 50.0 µM 0.55% and -5.1% | [4]; at 50.0 µM 15.1% and 21.2% | [5]; at 50.0 µM 6.65% and 22.9% | [6]; at 50.0 µM -6.2% and 36.4%

Clc1ccc(/C=N/N=C/c2ccc(Cl)cc2)cc1
inactive: [1] -52.5% and -17.1% | [2]; at 50.0 µM -28.9% and -16% | [3]; at 50.0 µM -42.2% and -19.6% | [4]; at 50.0 µM -23% and -20.1% | [5]; at 50.0 µM -33.3% and 6.3% | [6]; at 50.0 µM -33.5% and -18.1%

NC(=S)N/N=C/c1ccc([N+](=O)[O-])cc1
inactive: [1] 40.4% and 11.5% | [2]; at 50.0 µM 29.7% and 13.2% | [3]; at 50.0 µM 29.2% and 4.5% | [4]; at 50.0 µM 24.1% and 20.6% | [5]; at 50.0 µM 5.7% and 3.7% | [6]; at 50.0 µM 30.9% and 5.95%

COC1OC2COC(C)(C)OC2C1NS(=O)(=O)Cc1ccccc1 (centres undefined)
inactive: [1] 2.8% and 0.75% | [2]; at 50.0 µM -6.85% and -9.65% | [3]; at 50.0 µM -2.1% and -4.05% | [4]; at 50.0 µM -32.6% and -34.1% | [5]; at 50.0 µM -3.45% and -11.8% | [6]; at 50.0 µM -14.1% and -6.35%

COc1cc(N)ccc1NC(C)=O
inactive: [1] -5.25% and 0.6% | [2]; at 50.0 µM -13.6% and -12.7% | [3]; at 50.0 µM 4.45% and -35.6% | [4]; at 50.0 µM 18.4% and -41% | [5]; at 50.0 µM -0.9% and -2.55% | [6]; at 50.0 µM 18.8% and -21.4%

COc1ccc(C(C)=O)cc1OC
inactive: [1] -0.95% and 6.35% | [2]; at 50.0 µM -7.9% and -3.4% | [3]; at 50.0 µM -1.4% and -3.3% | [4]; at 50.0 µM 2.75% and -6.5% | [5]; at 50.0 µM 3.25% and 2.6% | [6]; at 50.0 µM -4.15% and 1.65%

Cc1nc2ccc(Br)cc2c(=O)n1-c1ccc(NC2OC(CO)C(O)C(O)C2O)cc1 (centres undefined)
inactive: [1] 49.9% and -0.75% | [2]; at 50.0 µM 36.6% and -23.4% | [3]; at 50.0 µM -33.1% and 0.7% | [4]; at 50.0 µM -3.65% and -35.2% | [5]; at 50.0 µM -49.1% and -7.65% | [6]; at 50.0 µM -60.5% and -10.8%

O=C(O)C1CCCC2C(O)CCC(=O)C12 (centres undefined)
inactive: [1] -23.5% and -14.2% | [2]; at 50.0 µM -16.3% and -6.8% | [3]; at 50.0 µM -12.7% and -5.6% | [4]; at 50.0 µM -5.45% and 4.25% | [5]; at 50.0 µM -12.9% and -5.9% | [6]; at 50.0 µM -29.4% and -32%

Cc1cc(Cc2cc(C)c(O)c(C(=O)O)c2)cc(C(=O)O)c1O
inactive: [1] 0.25% and -7.15% | [2]; at 50.0 µM 10.1% and -0.4% | [3]; at 50.0 µM 2.35% and 0.2% | [4]; at 50.0 µM -91.8% and -2.45% | [5]; at 50.0 µM 27.3% and 4.85% | [6]; at 50.0 µM 7.05% and -16.3%

CC(COC(=O)c1ccccc1)NC1CCCCC1 (centres undefined)
inactive: [1] 12.3% and 21.9% | [2]; at 50.0 µM 1.05% and -0.85% | [3]; at 50.0 µM 13.7% and 10.7% | [4]; at 50.0 µM -27.6% and -0.55% | [5]; at 50.0 µM -10.3% and 0.7% | [6]; at 50.0 µM 10.4% and -0.2%

COc1ccc(C(O)c2nccn2C)c(OC)c1 (centres undefined)
inactive: [1] -17.6% and -23.8% | [2]; at 50.0 µM -3.55% and -10.8% | [3]; at 50.0 µM -0.3% and -6.2% | [4]; at 50.0 µM 14.7% and 10.1% | [5]; at 50.0 µM 20.1% and 21% | [6]; at 50.0 µM 5.35% and -6.35%

COc1c2c(cc(O)c1C(C)=O)OC(C)(C)C=C2
inactive: [1] -4.8% and 16.6% | [2]; at 50.0 µM -37.5% and -36.5% | [3]; at 50.0 µM -11.6% and 16% | [4]; at 50.0 µM -14.9% and 11.6% | [5]; at 50.0 µM -12.1% and 18.1% | [6]; at 50.0 µM -15% and 5.85%

COc1cc2c(cc1OC)C1Cc3cc(OC)c(OC)cc3C(C2)N1C
inactive: [1] 23.4% and -37.9% | [2]; at 50.0 µM 4.4% and -16.9% | [3]; at 50.0 µM -6.2% and -5% | [4]; at 50.0 µM 6.8% and 2.6% | [5]; at 50.0 µM -5.25% and -3.2% | [6]; at 50.0 µM -45% and -24.2%

O=C(CCCOc1ccc(Cl)cc1Cl)NC(Cc1c[nH]c2ccccc12)C(=O)O (centres undefined)
inactive: [1] -1.3% and 1.5% | [2]; at 50.0 µM 0.15% and -1.95% | [3]; at 50.0 µM 4.3% and -3.6% | [4]; at 50.0 µM 19.1% and 18.7% | [5]; at 50.0 µM -17.6% and -17.1% | [6]; at 50.0 µM 7.2% and 10.7%

CCOC(=O)C(OC1OC(C(=O)OC)C(OC(C)=O)C(OC(C)=O)C1OC(C)=O)c1ccccc1 (centres undefined)
inactive: [1] -10.2% and -20.9% | [2]; at 50.0 µM -5.7% and -8.3% | [3]; at 50.0 µM -13.2% and -11.8% | [4]; at 50.0 µM 0.5% and -29.8% | [5]; at 50.0 µM -6.85% and -17.8% | [6]; at 50.0 µM -33.1% and -35.5%

COc1cc2c(cc1OC)C(=O)C1COC(=O)C1C2 (centres undefined)
inactive: [1] -17% and 0.6% | [2]; at 50.0 µM -18.8% and -11.5% | [4]; at 50.0 µM -11.9% and 5.05% | [5]; at 50.0 µM -6.2% and -4.85% | [6]; at 50.0 µM 0.55% and 12.2%

Cc1cccc(OC(=O)Cc2ccccc2)c1
inactive: [1] -17.1% and -34.1% | [2]; at 50.0 µM -14.6% and -8.2% | [3]; at 50.0 µM -6.1% and -8.35% | [4]; at 50.0 µM -9.45% and -38% | [5]; at 50.0 µM 13.6% and -12.9% | [6]; at 50.0 µM -16.2% and -8%

CC1CCOS(=O)O1 (centres undefined)
inactive: [1] 6.55% and -13.5% | [2]; at 50.0 µM -15% and 6.9% | [3]; at 50.0 µM 19.1% and -9.65% | [5]; at 50.0 µM -4.45% and 7.7% | [6]; at 50.0 µM 18.2% and -7%

CCN(CC)CC(O)c1cc(-c2ccc(Cl)cc2)nc2cc(Cl)ccc12 (centres undefined)
active: [2]; [8] 100% | [2]; at 50.0 µM 93.9% | [3]; [8] 99% | [3]; at 50.0 µM 99.7% | [4]; [8] 99% | [5]; [8] 99% | [5]; at 50.0 µM 78.5% | [6]; [8] 99% | [6]; at 50.0 µM 98.3%
inactive: [2]; [7] -3% | [3]; [7] -1% | [4]; [7] -2% | [4]; at 50.0 µM 47.9% | [5]; [7] -3% | [6]; [7] 11%
